Source: PMC8384837, “Expanding the binding specificity for RNA recognition by a PUF domain”
Where a chain is given by its changes, count along the chain named.

Columns and labels:
Assay in all cases: yeast three-hybrid, YBZ-1, SC-Leu-His + 0.5 mM 3-AT, 4 days
Details in all cases: tags: N-Gal4 AD-HA kept; label: inside an RPR1-promoter hybrid RNA with tandem MS2 sites; ssRNA
PUM1 PUF domain R4-WSR = PUM1 PUF domain R4-WSR (Homo sapiens, UniProt Q14671 828-1176, N971W;H972S;Q975R)
Summary of the method: (§1)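 The interaction score is the logarithmic change in variant frequency from input to selection. It uses log2, with a pseudocount of 1 for absent variants, and frequencies came from PCR-amplified, Illumina-sequenced repeat regions. The libraries were Pumilio-1 PUF domains randomized at the three base-contacting residues per repeat, co-expressed with matching RNA elements in strain YBZ-1 (LexA–MS2 coat fusion, HIS3 reporter). Plating lasted four days on SC-Leu (input) or SC-Leu-His + 0.5 mM 3-AT (selection).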

PUM1 PUF domain R5-TSR = PUM1 PUF domain R5-TSR (Homo sapiens, UniProt Q14671 828-1176, C1007T;R1008S;Q1011R)
Summary of the method: as §1

PUM1 PUF domain R5-QQR = PUM1 PUF domain R5-QQR (Homo sapiens, UniProt Q14671 828-1176, C1007Q;R1008Q;Q1011R)
Summary of the method: as §1

PUM1 PUF domain R5-RKI = PUM1 PUF domain R5-RKI (Homo sapiens, UniProt Q14671 828-1176, C1007R;R1008K;Q1011I)
Summary of the method: as §1

PUM1 PUF domain R1-RVS = PUM1 PUF domain R1-RVS (Homo sapiens, UniProt Q14671 828-1176, S863R;R864V;Q867S)
Summary of the method: as §1

PUM1 PUF domain R1-RGS = PUM1 PUF domain R1-RGS (Homo sapiens, UniProt Q14671 828-1176, S863R;R864G;Q867S)
Summary of the method: as §1

PUM1 PUF domain R4-CNI = PUM1 PUF domain R4-CNI (Homo sapiens, UniProt Q14671 828-1176, N971C;H972N;Q975I)
Summary of the method: as §1

PUM1 PUF domain R3-RVS = PUM1 PUF domain R3-RVS (Homo sapiens, UniProt Q14671 828-1176, C935R;R936V;Q939S)
Summary of the method: as §1

PUM1 PUF domain R6-FYS = biological target: T1, PUM1 PUF domain R6-FYS (Homo sapiens, UniProt Q14671 828-1176, N1043F;Q1047S)
T1 sequence: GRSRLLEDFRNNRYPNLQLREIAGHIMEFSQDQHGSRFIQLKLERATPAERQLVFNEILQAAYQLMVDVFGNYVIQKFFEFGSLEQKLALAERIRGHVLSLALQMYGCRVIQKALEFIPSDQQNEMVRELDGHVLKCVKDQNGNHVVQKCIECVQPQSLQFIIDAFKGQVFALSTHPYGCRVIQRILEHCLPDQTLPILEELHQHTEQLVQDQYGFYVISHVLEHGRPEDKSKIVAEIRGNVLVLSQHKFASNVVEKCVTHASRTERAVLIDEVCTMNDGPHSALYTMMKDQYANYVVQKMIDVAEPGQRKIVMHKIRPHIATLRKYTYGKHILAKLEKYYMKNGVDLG
Summary of the method: as §1

PUM1 PUF domain R6-GYR = biological target: T2, PUM1 PUF domain R6-GYR (Homo sapiens, UniProt Q14671 828-1176, N1043G;Q1047R)
T2 sequence: T1 sequence with F216G, S220R
Summary of the method: as §1

For “GGCUAGAACUAGUGGAUCCCCCGGCGCCCGGCGGCUCGAGCCCGGGUAAGUGUAUAUAGUCUGCAUGCCGCCGGGCGCCAUGCCUGCAGGUCGACUCUAGAAAACAUG”, the binding signal (PUM1 PUF domain R4-WSR) was 1.87 log2 enrichment (interaction score).

“GGCUAGAACUAGUGGAUCCCCCGGCGCCCGGCGGCUCGAGCCCGGGUAAGUGUCAAUAGUCUGCAUGCCGCCGGGCGCCAUGCCUGCAGGUCGACUCUAGAAAACAUG” was tested, and the binding signal (PUM1 PUF domain R5-TSR) was 5.55 log2 enrichment (interaction score), the binding signal (PUM1 PUF domain R5-QQR) was 6.22 log2 enrichment (interaction score) and the binding signal (PUM1 PUF domain R5-RKI) was 3.24 log2 enrichment (interaction score).

“GGCUAGAACUAGUGGAUCCCCCGGCGCCCGGCGGCUCGAGCCCGGGUAAGUGUAAAUGGUCUGCAUGCCGCCGGGCGCCAUGCCUGCAGGUCGACUCUAGAAAACAUG” was tested, and the binding signal (PUM1 PUF domain R1-RVS) was 1.89 log2 enrichment (interaction score) and the binding signal (PUM1 PUF domain R1-RGS) was 0.85 log2 enrichment (interaction score).

With “GGCUAGAACUAGUGGAUCCCCCGGCGCCCGGCGGCUCGAGCCCGGGUAAGUGUAAAUCGUCUGCAUGCCGCCGGGCGCCAUGCCUGCAGGUCGACUCUAGAAAACAUG” the binding signal (PUM1 PUF domain R1-RVS) was 4.31 log2 enrichment (interaction score) and the binding signal (PUM1 PUF domain R1-RGS) was 2.68 log2 enrichment (interaction score).

“GGCUAGAACUAGUGGAUCCCCCGGCGCCCGGCGGCUCGAGCCCGGGUAAGUGUACAUAGUCUGCAUGCCGCCGGGCGCCAUGCCUGCAGGUCGACUCUAGAAAACAUG” was tested, and the binding signal (PUM1 PUF domain R4-WSR) was 2.55 log2 enrichment (interaction score) and the binding signal (PUM1 PUF domain R4-CNI) was 3.63 log2 enrichment (interaction score).

With “GGCUAGAACUAGUGGAUCCCCCGGCGCCCGGCGGCUCGAGCCCGGGUAAGUGUAAUUAGUCUGCAUGCCGCCGGGCGCCAUGCCUGCAGGUCGACUCUAGAAAACAUG” the binding signal (PUM1 PUF domain R3-RVS) was 2.78 log2 enrichment (interaction score).

For “GGCUAGAACUAGUGGAUCCCCCGGCGCCCGGCGGCUCGAGCCCGGGUAAGUGUAAAUAGUCUGCAUGCCGCCGGGCGCCAUGCCUGCAGGUCGACUCUAGAAAACAUG”, the binding signal (PUM1 PUF domain R6-FYS) was 2.53 log2 enrichment (interaction score) and the binding signal (PUM1 PUF domain R6-GYR) was 6.45 log2 enrichment (interaction score).

In the case of “GGCUAGAACUAGUGGAUCCCCCGGCGCCCGGCGGCUCGAGCCCGGGUAAGUGCAAAUAGUCUGCAUGCCGCCGGGCGCCAUGCCUGCAGGUCGACUCUAGAAAACAUG”, the binding signal (PUM1 PUF domain R6-GYR) is reported as 5.76 log2 enrichment (interaction score).

For “GGCUAGAACUAGUGGAUCCCCCGGCGCCCGGCGGCUCGAGCCCGGGUAAGUGUAAAUUGUCUGCAUGCCGCCGGGCGCCAUGCCUGCAGGUCGACUCUAGAAAACAUG”, the binding signal (PUM1 PUF domain R1-RVS) was 3.69 log2 enrichment (interaction score) and the binding signal (PUM1 PUF domain R1-RGS) was 2.53 log2 enrichment (interaction score).
